Source: PubChem BioAssay
The entries come from a sample that favours hits as a whole.
IMPase Li inh = qHTS Assay for Identifying the Cell-Membrane Permeable IMPase Inhibitors: Potentiation with Lithium; Potency, µM (titrated, usually from 59.4 µM), without a hit: top-dose activity, negative = IMPase inhibition, hits mostly inhibitors; CHO-M1 cells, IP1 TR-FRET (IP-One), carbachol + lithium; AID 1457, 2008; 0.35% of 210,000 active;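 further: IP1 builds up when IMPase is blocked and the TR-FRET signal falls; potency means the concentration at half of the fitted maximal effect; plate controls were basal vehicle for no effect and high inhibitor control for full effect; nearly all actives have a fitted effect of over 50% in size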
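IP1 accumulation measured by competitive TR-FRET in lysed CHO-M1 cells after 30 min compound exposure at 37C, with a small lithium addition to potentiate weak responses. Hill-equation AC50 from ratio and donor-channel data.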
NPSR antag = qHTS Assay for Antagonists of the Neuropeptide S Receptor: cAMP Signal Transduction; CHO-NPSR cells, cAMP TR-FRET, antagonist mode; Potency, µM (highest dose often 38.3 µM), for the others: at the highest dose activity change, negative = inhibition, most hits filed as inhibitors; 1% of 220,000 active; further: potency means the concentration at half of the fitted maximal effect; nearly all actives have a fitted effect of over 50% in size
Target sequence (Q6W5P4 whole entry, looked up): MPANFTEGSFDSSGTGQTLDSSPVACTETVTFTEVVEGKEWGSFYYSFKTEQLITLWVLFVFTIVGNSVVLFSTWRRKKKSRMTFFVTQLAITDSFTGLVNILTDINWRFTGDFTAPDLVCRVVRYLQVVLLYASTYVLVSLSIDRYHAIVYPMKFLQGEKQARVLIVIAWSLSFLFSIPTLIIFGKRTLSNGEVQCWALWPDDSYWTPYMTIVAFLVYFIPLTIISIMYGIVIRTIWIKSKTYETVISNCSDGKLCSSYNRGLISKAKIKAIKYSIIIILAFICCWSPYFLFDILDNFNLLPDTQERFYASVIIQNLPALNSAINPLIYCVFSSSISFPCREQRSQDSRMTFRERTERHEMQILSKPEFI
IMPase inh = qHTS Assay for Identifying the Cell-Membrane Permeable IMPase Inhibitors | Inositol monophosphatase 1 (Rattus norvegicus), P97697 | CHO-M1 cells, IP1 accumulation, HTRF TR-FRET ratio | inhibition (IP1 accumulation), % at 46.1 µM | 120,000 tested, under 10 active | AID 901, 2007; active means well fitted curve in the direction sought with a large enough effect in the signal ratio, not every such curve was filed as active; inconclusive means small, poorly fitted or top-dose-only effect, or a change in a side signal; inactive means no such curve, though single readings can be large or run the other way; the % refers to the signal ratio;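 further: cells stimulated with carbachol in lithium chloride buffer; plate controls were DMSO basal wells for no effect and reference inhibitor wells for full effect; higher means more IMPase inhibition seen as more IP1 and lower FRET ratio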
Target sequence (P97697 whole entry, looked up): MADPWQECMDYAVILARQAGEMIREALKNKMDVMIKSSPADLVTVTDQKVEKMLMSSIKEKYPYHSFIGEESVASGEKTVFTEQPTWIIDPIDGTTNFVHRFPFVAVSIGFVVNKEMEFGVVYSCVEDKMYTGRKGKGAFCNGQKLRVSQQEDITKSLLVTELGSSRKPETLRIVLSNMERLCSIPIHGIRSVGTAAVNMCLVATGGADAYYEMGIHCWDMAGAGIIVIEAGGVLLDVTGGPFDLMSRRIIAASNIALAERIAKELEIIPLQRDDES
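In this qHTS, compounds (final up to 46 uM) act on CHO-M1 cells that are then activated through the M1 receptor with carbachol, in pH 7.4 buffer containing 50 mM LiCl, for 30 min. IP1 accumulation is quantified by the IP-One immunoassay.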
The depositor's hits bear a star; [ ] = dose if it differs, or a comment. Unless noted, the call rests on the fitted dose curve; in most records, active means well fitted curve in the direction sought with a large enough effect; inconclusive means small, poorly fitted or top-dose-only effect, or another doubt; inactive means no such curve, though single readings can be large; an effect the other way counts as inactive or inconclusive. Unless noted, on the % scale 0 is the no-effect control and ±100 the full control effect.

What do the screens show for `N#CC(c1ccc(Cl)cc1)c1ccc2c(C(F)(F)F)cc(C(F)(F)F)nc2n1` (centres undefined)?
IMPase Li inh: 36%[38.3 µM]; NPSR antag: 6.3µM*; IMPase inh: 31

What do the screens show for `COc1ccc(CN2CCNC(=O)C2CC(=O)N2CCCCO2)c(OC)c1` (centres undefined)?
IMPase Li inh: -5%; NPSR antag: -9%

How did COc1ccc(OCC(=O)NNc2c3ccccc3nc3ccccc23)cc1 do in these assays?
IMPase Li inh: 78%[38.3 µM]; NPSR antag: inconclusive; IMPase inh: -3[1.84 µM]

How did COc1ccc(-n2cc(C#N)c(=O)[nH]c2=O)cc1 do in these assays?
IMPase Li inh: -8%; NPSR antag: -11%

What do the screens show for `O=C(CSc1nc(-c2ccccc2)nc2ccccc12)Nc1nccs1`?
IMPase Li inh: 25µM*; NPSR antag: 7%[46.1 µM]; IMPase inh: inconclusive

Results for Cc1c(N=C2C=CC(=O)c3ccccc32)c(=O)n(-c2ccccc2)n1C ?
IMPase Li inh: 32%; NPSR antag: 10µM*

Results for COc1ccc(C(=O)N2CCC[C@@]3(CCN(c4ccccc4)C3)C2)cc1 ?
IMPase Li inh: -5%

Results for COc1ccc(-c2ccc([C@H]3[C@H]4C=CC[C@@H](C)[C@@H]4C(=O)N3Cc3ccccc3)c(F)c2)cc1C ?
NPSR antag: -52%

How did O=C(O)c1ccncc1.O=C(O)c1ccncc1.[Cl][Pt]([Cl])([Cl])[Cl] do in these assays?
IMPase Li inh: -5%

Results for N#CNC(N)=Nc1ccc(Cl)cc1 ?
IMPase Li inh: 3%

How did COc1ccc(S(=O)(=O)N(C)c2ccc(C(=O)N3CCCCC3)cc2)cc1OC do in these assays?
NPSR antag: -8%

Results for O=C(OCc1cnc(Cl)s1)c1ccccc1Cl ?
IMPase Li inh: 8%[38.3 µM]; NPSR antag: -7%[46.1 µM]; IMPase inh: 6

How did COc1cccc(N2CCN(C(=O)C3CCN(S(=O)(=O)c4cccs4)CC3)CC2)c1 do in these assays?
IMPase Li inh: -4%; NPSR antag: 0%

What do the screens show for `Cc1cccc(N2CCN(Cc3nnc(-c4cccc(Br)c4)o3)CC2)c1C`?
IMPase inh: 1

What do the screens show for `CN1C[C@@H](C(=O)N[C@]2(C)O[C@]3(O)[C@H]4CCCN4C(=O)[C@H](Cc4ccccc4)N3C2=O)C[C@H]2c3cccc4[nH]cc(c34)C[C@@H]21`?
IMPase inh: 6

What do the screens show for `Cc1ccc(/C=C2/SC(=O)NC2=S)o1`?
IMPase Li inh: inconclusive; NPSR antag: 13µM*

How did CCc1ccc(CCC(=O)O)nc1 do in these assays?
IMPase Li inh: -7%

What do the screens show for `COC(=O)c1ccc(C2/C(=C(/O)c3ccc(OC)cc3)C(=O)C(=O)N2c2cc(C)on2)cc1` (centres undefined)?
IMPase Li inh: 10µM*; NPSR antag: 1%[7.67 µM]; IMPase inh: -7

Results for COC(=O)C(=C/C=C/N1CCOCC1)C(=O)OC ?
NPSR antag: 6%

How did Cc1cc(/C=N/Nc2ccc([N+](=O)[O-])cn2)c(C)n1-c1ccccc1 do in these assays?
IMPase Li inh: 33%[38.3 µM]; NPSR antag: -14%[46.1 µM]; IMPase inh: 2

How did CCc1ccc(NC(=O)CSc2nc(C)c(C(=O)Nc3ccccc3)c(-c3ccc(OC)c(OC)c3)c2C#N)cc1 do in these assays?
IMPase inh: -19

What do the screens show for `Cc1ccc(Nc2c(-c3ccccn3)nc3ccc(C)cn23)cc1`?
IMPase Li inh: 19%; NPSR antag: 10µM*

Results for CC1(C)[C@@H]2CC[C@@](C)(C2)[C@H]1OC(=O)c1ccccc1C(=O)O ?
IMPase Li inh: 1%

Results for CCn1c(=S)[nH]c2scc(-c3cccs3)c2c1=O ?
IMPase Li inh: inconclusive; NPSR antag: 10µM*

What do the screens show for `Brc1cnc2nc(SCc3nc4ccccc4[nH]3)[nH]c2c1`?
NPSR antag: 2%

Results for Cc1cn(CC[C@H](N)C(=O)O)c(=O)[nH]c1=O ?
IMPase Li inh: -16%

How did CSC(N)=NCCC[C@@H](N)C(=O)O do in these assays?
IMPase inh: 12

What do the screens show for `CC1=CN2C(=N)/C(=C/c3ccc([N+](=O)[O-])o3)C(=O)N=C2S1`?
IMPase Li inh: 22%; NPSR antag: 13µM*; IMPase inh: 7

Results for CC(=O)/C(=C/c1ccccc1)C(=O)Nc1ccccc1C ?
IMPase Li inh: 14%; NPSR antag: -55%

What do the screens show for `O=C(C1=C(O)C(=O)N(c2ncccn2)C1c1cccc(Cl)c1)c1ccco1` (centres undefined)?
IMPase Li inh: inconclusive; NPSR antag: 4%[46.1 µM]; IMPase inh: -18

What do the screens show for `CC(=O)NC(=S)Nc1ccc(-c2nc3ccc(C)cc3s2)cc1`?
IMPase Li inh: 14µM*; NPSR antag: 10µM*; IMPase inh: -9

How did Fc1ccc(CN2C3=NCCN3c3ccccc32)cc1 do in these assays?
NPSR antag: 11%

Results for CCSc1nc(-c2ccccc2)c(C#N)c(=O)[nH]1 ?
IMPase Li inh: 2µM*; NPSR antag: 18%[46.1 µM]; IMPase inh: inconclusive

What do the screens show for `Cc1ccc(-n2c(=S)[nH]c3sc4c(c3c2=O)CCC4)cc1`?
IMPase Li inh: 11µM*; NPSR antag: 7.9µM*

What do the screens show for `CCc1ccc(OC(C)C(=O)Nc2c(C(=O)c3ccccc3)oc3ccccc23)cc1` (centres undefined)?
IMPase inh: -12

What do the screens show for `CCc1cccc2nc3c(c([Si](C)(C)C)c12)Cn1c-3cccc1=O`?
IMPase Li inh: -4%

What do the screens show for `C/C(=N/NC(=O)CNS(=O)(=O)c1ccc(C)cc1)c1cccc([N+](=O)[O-])c1`?
IMPase Li inh: -1%; NPSR antag: -8%

Results for CCN(CC)CCCN1C(=O)C(O)=C(C(=O)c2cc3ccccc3o2)C1c1ccccn1 (centres undefined) ?
IMPase Li inh: 13µM*; NPSR antag: inconclusive; IMPase inh: inconclusive

Results for O=C(CN1CCCCC1)Nc1c2c(nc3ccccc13)N(c1ccccc1)CC2 ?
IMPase Li inh: inconclusive; NPSR antag: 7.9µM*

How did Cc1cccc(N=Cc2[nH]c3ccc(Br)c(Cl)c3c2O)c1 do in these assays?
IMPase Li inh: -1%; NPSR antag: 5%

Results for COc1ccccc1OCC(=O)N(Cc1cccs1)C1CCS(=O)(=O)C1 (centres undefined) ?
IMPase inh: -6

How did NC1=NC[C@@H](Cc2ccc(O)cc2)N1CCCCC1CCCCC1 do in these assays?
NPSR antag: 5µM*

How did CCCn1c(SCC(=O)Nc2cccc(S(=O)(=O)N(C)C)c2)nc2ccccc2c1=O do in these assays?
NPSR antag: -54%

How did COc1ccc(C2C(C#N)=C(SC)NC3=C2C(=O)CC(C)(C)C3)cc1 (centres undefined) do in these assays?
IMPase Li inh: -4%[38.3 µM]; NPSR antag: -12%[46.1 µM]; IMPase inh: 0

How did N#Cc1cc(C#N)c(N2CCN(c3ccccn3)CC2)nc1N do in these assays?
IMPase Li inh: 28µM*; NPSR antag: -6%[46.1 µM]; IMPase inh: 1

How did COc1ccc2nc3cc(Cl)ccc3c(Nc3ccc(O)c(CN4CCN(C)CC4)c3)c2c1 do in these assays?
IMPase Li inh: 29%

What do the screens show for `CCOC(=O)c1sc(N/N=C/c2ccccc2)nc1C`?
IMPase Li inh: 3%; NPSR antag: -6%
